Assay results as given in PubChem BioAssay AID686978 (National Center for Advancing Translational Sciences (NCATS), 2013).
Out of some 420,000 compounds screened, about 64,000 (15%) were called active. About 27% were inconclusive and are not listed. The call rests on the fitted dose curve; in most records, active means well fitted inhibition curve with a large enough effect; inconclusive means small, poorly fitted or top-dose-only effect; inactive means flat fitted curve, though single readings scatter. A selection follows.

Assay: qHTS for Inhibitors of human tyrosyl-DNA phosphodiesterase 1 (TDP1): qHTS in cells in absence of CPT; further: nearly all actives have a fitted effect of over 55% in size
Conditions: DT40 Tdp1-/- hTDP1 cells, no CPT, ATP luminescence, 48 h; activity change, negative = growth inhibition: at 46.2 µM (top of the series)
How it was run: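 Growth kinetics read by CellTiter-Glo luminescence after ≥48 hr at 37 °C. Cells: DT40 Tdp1-/- stably carrying human TDP1, 400 per well, compound exposure in the absence of CPT (DMSO vehicle).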
On the % scale 0 is the no-effect control and ±100 the full control effect; potency means the concentration at half of the fitted maximal effect.

Row | SMILES | activity change, negative = growth inhibition | Potency
1 | OCCC1CN(Cc2cnc(-c3ccccc3)s2)CCN1CCc1ccccc1 (stereo unspecified) | – | 8.2 µM (active)
2 | CNC(=S)N1CCN(c2ccccn2)CC1 | 0.242% (inactive) | –
3 | CC(C)C1C2=C(CC(C)(C)CC2=O)ON1c1ccccc1 (stereo unspecified) | – | 11.2 µM (active)
4 | O=S(=O)(Nc1ncnc2sccc12)c1cccc(F)c1 | -22.3% (inactive) | –
5 | COC(=O)c1cc(C(=O)CSc2nc(C)cc(C)n2)ccc1O | – | inactive
6 | O=C(CN1CCN(S(=O)(=O)c2ccc(F)cc2)CC1)NC1CC1 | 6.75% (inactive) | –
7 | O=C(O)CC(CC(=O)N1CCOCC1)c1ccccc1 (stereo unspecified) | -6.6% (inactive) | –
8 | CCC(C(=O)Nc1ncccn1)(C(F)(F)F)C(F)(F)F | -8.1% (inactive) | –
9 | Cc1ccccc1CSc1nc(-c2ccccc2)nc2c1Cc1c(CO)cnc(C)c1O2 | -18.4% (inactive) | –
10 | O=C(c1cn(-c2ccccc2)nc1-c1cc2ccccc2oc1=O)N1CCOCC1 | -18.8% (inactive) | –
11 | CC(=O)Nc1ccc(S(=O)(=O)N(C)CC(=O)NCCC2=CCCCC2)cc1 | -7.69% (inactive) | –
12 | CC1=C(C(=O)OC2CCCCC2)C(c2ccccc2F)NC(=O)N1 (stereo unspecified) | -19.8% (inactive) | –
13 | O=C(O)C(c1ccccc1)N1C(=O)/C(=C\c2ccc(-c3cccc(Cl)c3)o2)SC1=S (stereo unspecified) | 4.16% (inactive) | –
14 | COc1ccc(N2CCN(C(=O)CNC(=O)c3ccc(Br)o3)CC2)cc1 | 0.433% (inactive) | –
15 | CCc1ccc(OCC2c3cc(OC)c(OC)cc3CCN2C(C)=O)cc1 (stereo unspecified) | – | 13 µM (active)
16 | C[C@H]1CN([C@@H](C)CO)C(=O)c2cc(-c3ccccc3F)cnc2O[C@H]1CN(C)C(=O)C1CCOCC1 | 4.98% (inactive) | –
17 | Cc1cc(C)cc(C(=O)NC(CC(N)=O)c2ccc(N3CCC(N4CCCCC4)CC3)c([N+](=O)[O-])c2)c1 (stereo unspecified) | 3.31% (inactive) | –
18 | CC1Cc2cc(/C(O)=C3\C(=O)C(=O)N(Cc4cccnc4)C3c3ccccc3F)ccc2O1 (stereo unspecified) | 37.3% (inactive) | –
19 | Cc1ccc(-c2ccnc(-n3ncc(C(=O)N(C)Cc4cccc5ncccc45)c3C3CC3)n2)o1 | -13.8% (inactive) | –
20 | COc1ccc(C(=O)NCc2ccc(C)cc2)cc1S(=O)(=O)N1CCCC1 | 0.964% (inactive) | –
21 | CCOC(=O)C1(CCOC)CCN(Cc2ccc(C(=O)OC)cc2)CC1 | -24.2% (inactive) | –
22 | CCCN=C1NC(=O)C(CC(=O)NCCc2ccc(OC)c(OC)c2)S1 (stereo unspecified) | 9.83% (inactive) | –
23 | Cc1ccc(CCCOC(=O)C[N+]2(C)CCCC2)cc1 | -12.4% (inactive) | –
24 | Cc1ccc(N(Cc2cc(=O)[nH]c3ccccc23)C(=O)CCl)cc1 | – | 2.31 µM (active)
25 | COc1ccc2[nH]c(=O)c(-c3noc(-c4ccc(F)cc4)n3)cc2c1 | 5.76% (inactive) | –
26 | Cc1ccc(-c2nc(-c3ccncc3)no2)c(C)c1 | 2.69% (inactive) | –

Row | SMILES | activity change, negative = growth inhibition | Potency
27 | O=C(COC(=O)c1n[nH]c2ccccc12)NCc1ccccc1 | -3.5% (inactive) | –
28 | COc1cc(-c2cc(C(=O)OCC(=O)Nc3ccc4c(c3)OCO4)c3ccccc3n2)cc(OC)c1OC | 2.26% (inactive) | –
29 | CSc1ccc(S(=O)(=O)NC2CCCCC2)cc1 | -7.18% (inactive) | –
30 | COCCCn1c(=O)/c(=C/c2ccccc2OC(C)C)s/c1=C(\C#N)C(=O)Nc1ccc(C(=O)O)cc1 | – | 20.6 µM (active)
31 | Cc1oc(-c2ccccc2)nc1Cn1c(SCc2cccc(C(F)(F)F)c2)nc2cccnc21 | – | 25.9 µM (active)
32 | COc1ccc(N(CC(=O)NCCc2ccc(Cl)cc2)S(=O)(=O)c2c(C)nn(C)c2C)cc1 | – | 20.6 µM (active)
33 | COc1ccc(C(=O)OCC(=O)Nc2ccc3[nH]c(=O)[nH]c3c2)c(OC)c1OC | -5.45% (inactive) | –
34 | COc1ccccc1N(CC(=O)Nc1ccccc1C(=O)N1CCCC1)S(C)(=O)=O | -2.28% (inactive) | –
35 | CCOc1ccc(S(=O)(=O)N2CCN(C(=O)c3oc4ccccc4c3C)CC2)cc1 | -29.3% (inactive) | –
36 | CCCc1nnc(NC(=O)CCC(=O)N2CCN(S(=O)(=O)c3ccc(OC)cc3)CC2)s1 | -9.79% (inactive) | –
37 | CCCCN(CC)CCCNC(=O)c1nn(C)c2c1CS(=O)(=O)c1ccccc1-2 | 10.4% (inactive) | –
38 | CCc1nnc(NC(=O)CSc2nnc(Cc3ccccc3)n2-c2ccc(OC)cc2)s1 | -0.0344% (inactive) | –
39 | O=C(Cn1ccc2cc(S(=O)(=O)N3CCCC3)ccc21)NCc1ccccc1 | – | 9.2 µM (active)
40 | CCOc1ccc(CNC(=O)C2CCCN(c3nnc(C)c4c(C)n(-c5ccccc5)nc34)C2)cc1 (stereo unspecified) | – | 18.4 µM (active)
41 | COc1cc(CNC2CCCC2)c(Br)cc1OCc1ccccc1 | – | 16.4 µM (active)
42 | CCCNC(=O)C[C@@H]1CC[C@@H]2[C@H](COC[C@H](O)CN2C(=O)c2cc(Cl)cc(Cl)c2)O1 | 3.86% (inactive) | –
43 | COc1cccc(NC(=O)COC(=O)/C=C/c2ccco2)c1 | -27% (inactive) | –
44 | CN(c1ccccc1)S(=O)(=O)c1ccc(Cl)c(C(=O)OCC(=O)N2CCOCC2)c1 | 10.2% (inactive) | –
45 | CN(C(=O)CC1C(=O)NCCN1Cc1ccc2ccccc2c1)C1CCOCC1 (stereo unspecified) | 5.39% (inactive) | –
46 | CCCS(=O)(=O)N1CCN(C(=O)c2cccs2)CC1 | -5.67% (inactive) | –
47 | O=S(=O)(NCC1CCCO1)c1cnc(Cl)c(Cl)c1 (stereo unspecified) | -0.359% (inactive) | –
48 | CC(=O)c1cc(CN2CCC(n3nccc3NC(=O)c3ccccc3Cl)CC2)cs1 | -16.4% (inactive) | –
49 | O=C(CSc1nnnn1C1CCCC1)Nc1ccc2c(c1)OCCO2 | 0.417% (inactive) | –
50 | COc1ccc(CC(=O)OC(C)C(=O)Nc2ccc(S(N)(=O)=O)cc2)cc1 (stereo unspecified) | -14.9% (inactive) | –
51 | CCC(=O)Nc1ccc(C(=O)Nc2ccc3c(c2)C(=O)N(CC2CCCO2)C3=O)cc1 (stereo unspecified) | -10.2% (inactive) | –
